In PubChem BioAssay (NCI):
About 83,000 compounds went through this panel and 20% of them were active in at least one assay; those are over-represented in the sample as a whole.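 How to read the values: 0–100, growth inhibition (40 = 60% inhibited); 0, no net growth; -100 to 0, cell death (-40 = 40% of starting cells died; -100 = all dead).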 Unmarked numbers belong to inactive results. Calls of active or inactive are those of the source.

system: ACHN renal; assay: NCI-60 one-dose screen, 48 h (100 = growth as untreated, 0 = no growth, -100 = all killed); conditions: 10 µM unless noted
Procedure: Growth inhibition of the ACHN human tumor cell line is measured as a screen for anti-cancer activity. Cells are grown in 96 well plates and exposed to the test compound for 48 hours. Compounds are tested at a single concentration, which is 10^-5 M for most compounds. The reported endpoint is percent growth (GI% or GIPRCNT), where numbers from 0 - 100% represent growth inhibition, and numbers from -100% - 0 represent cell death. For example, a value of 40 represents 60% growth inhibition. A value of 0 means no net growth occurred over the course of the experiment. A value of -40 indicates 40% of cells at the beginning of the experiment died by the end of the experiment. A value of -100 means all cells are dead at the end of the experiment.
NCI-60 Human Tumor Cell Lines Screen was performed using the standard one-dose NCI protocol, which is described in more detail at https://dtp.cancer.gov/discovery_development/nci-60/default.htm.
Compounds with GIPRCNT values below 10 were considered active. Activity score was based on GIPRCNT using the following formula: […]
Score is 0 for GIPRCNT values of 100 or above, 50 for GIPRCNT values of 0, and 100 for GIPRCNT values of -100.

SMILES | growth
COc1ccc(NC2=CC(=O)C(C)=C(C)C2=O)cc1 | 96.1%
Clc1ccc2c(NCCCN3CCOCC3)c3oc4ccc(Cl)cc4c3nc2c1 | 12.1%
Cc1cc2nc3c4cc(Cl)ccc4n(CC(=O)NCCN(C)C)c3nc2cc1C | -47.4% (active)
N/C(=N\c1nc2c(Br)cccc2s1)C(Br)Br | -40.4% (active)
Clc1ccc2c(OCCCN3CCOCC3)c3oc4ccccc4c3nc2c1 | 15.3%
CN(C)CCCNc1c2ccccc2nc2c1oc1ccc(Cl)cc12 | 17.5%
CN1C(=S)N(C)C2C1NN=C1SC(c3ccccc3)=CC(=O)N12 (stereo not given) | 96.8%
CC1=C(C)C(=O)C(Nc2ccccc2)=C(Cl)C1=O | 100%
COc1cccc(-c2nn(-c3ccccc3)cc2-c2ccnc(N3CCN(C(=O)c4ccccc4)CC3)c2)c1 | 93%
Cc1ccc(/C=C/c2nn3c(-c4ccco4)nnc3s2)cc1C | 102%
C#C[C@]1(O)CC[C@H]2[C@@H]3CC=C4c5sc(-c6ccc(F)cn6)nc5CC[C@]4(C)[C@H]3CC[C@@]21C | 47.2%
O=C(N/N=C/c1ccc(Cl)s1)c1[nH]c2ccc(Br)cc2c1-c1ccccc1 | 25.3%
CCOc1ccc2nc(NC(=O)c3ccc(C(F)(F)F)cc3)sc2c1 | 110%
C[C@@H]1CN(c2ccc3ncc(C#Cc4cncc(C(=O)Nc5ccc(CN6CCN(C)CC6)c(C(F)(F)F)c5)c4)n3n2)C[C@H](C)O1 | -94% (active)
CNC(=O)c1cc(-c2ccc(NC(=O)Nc3ccc(N4CCOCC4)c(C(F)(F)F)c3)cc2)nc2cccnc12 | 50.8%
N#Cc1c(-c2ccc(Cl)cc2)nc(SCc2ccc(F)cc2)nc1N1CCNCC1 | 36%
N#Cc1c(-c2ccc(Cl)cc2)nc(SCc2ccccc2)nc1N1CCNCC1 | 47.8%
C#Cc1nc(C2=C(C)C(O)CC2)cs1 (stereo not given) | 94.7%
Cc1ccc(-c2nc(C(Cl)Cl)nc3cc(-c4ccccc4)nn23)cc1 | -59.8% (active)
COc1cc(/C=C/C(=O)c2cc(OC)c(OC)c(OC)c2)ccc1OCc1ccccc1 | 60%

SMILES | growth
c1ccc(CNc2ncnc3ccc(-c4cnc5[nH]ncc5c4)cc23)cc1 | 34.5%
Cc1nc(-c2cc3ccccc3oc2=O)ccc1C(=O)/C=C/c1ccccn1 | 58.7%
C=CCn1c(SCC(=O)c2ccc(Br)cc2)nnc1-c1c[nH]c2ccccc12 | 88.3%
COc1cc2nc(-c3ccc(C(F)(F)F)cc3)cc(OCCCNCC3CCCO3)c2cc1OC (stereo not given) | 31.9%
Clc1ccc(-c2cn3cc(Cc4ccc(Cl)c(Cl)c4)sc3n2)cc1 | 47%
Fc1ccc(-c2nc(C(Cl)Cl)nc3cc(-c4ccccc4)nn23)cc1 | -52.3% (active)
Cc1ccc2ccc3ccc(C)nc3c2n1.Cc1ccc2ccc3ccc(C)nc3c2n1.Oc1c(Cl)cc(Cl)c2ccc(CN3CCCCC3)nc12.[Ru] | -95.6% (active)
Nc1cc(-c2c[nH]c3ccc(F)cc23)nc2cc(-c3c[nH]c4ccc(F)cc34)nn12 | 66.3%
N#Cc1nc(-c2ccccc2)oc1S(N)(=O)=O | 73%
NS(=O)(=O)c1cccc(Nc2nc(SCC(=O)c3ccc(Cl)cc3)nc3ccccc23)c1 | 77.6%
CC(=O)Oc1ccccc1C(=O)Nc1ccc(C(=O)/C=C/c2cccs2)cc1 | 112%
Cc1ccc2c(n1)C(=O)C(Cl)=C(Nc1cccc(C(C)C)c1)C2=O | 50.1%
C#Cc1nc(C2=C(C)C(OC(=O)CCC(=O)O)CC2)cs1 (stereo not given) | 103%
O=C(N/N=C/c1ccc[nH]1)c1[nH]c2ccc(Br)cc2c1-c1ccccc1 | 12.2%
Cn1ccnc1C(=O)/C=C/c1ccc(NC(=O)Nc2ccc(Cl)cc2)cc1 | 88.4%
Cc1cc2nc3c4cc(Cl)ccc4n(CC(=S)NCCN(C)C)c3nc2cc1C | -96.4% (active)
O=[N+]([O-])c1ccc(O)c2ncccc12 | 23.7%
Cc1ccc(CNS(=O)(=O)/N=C2\NC(=O)NC2=C(Cl)Cl)cc1 | 73%
Cn1cc(-c2cc(N)n3nc(-c4cn(C)c5ccc(F)cc45)cc3n2)c2cc(F)ccc21 | -38.6% (active)
N#Cc1ccc(C(=O)CSc2nc(Nc3ccc(S(N)(=O)=O)cc3)c3ccccc3n2)cc1 | 108%
